A short description of assay [1]: compounds binding Alexa647 anti-His antibody – biochemical, small-molecule microarray, 635 nm fluorescence, artefact control for SMM control protein annotation, primary screen (AID 1128).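 Further: score merges feature fluorescence with signal-to-noise for each printed compound spot.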 Conditions: higher = more signal.
For assay [2], the system named is Human papillomavirus type 1a E7 protein (residues 1-88). The assay is described as follows: HPV1a E7 small-molecule binders, primary screen, biochemical, small-molecule microarray, residues 1-88, 635 nm (AID 1129). Conditions: small-molecule microarray binding, fluorescence 635 nm; higher = more signal.
For assay [3], the target named is Focal adhesion kinase 1 (Homo sapiens) (UniProt Q05397). Briefly: PTK2 protein binding on printed compound slides – biochemical, small-molecule microarray, 635/667 nm fluorescence, BSA, DTT, primary screen (AID 1130).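 Further: composite of spot emission at 667 nm and signal to noise over triplicate slides.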 The conditions noted are these: 635 nm fluorescence, higher = more signal.
Chain of Focal adhesion kinase 1 (Homo sapiens) (Q05397 whole entry, looked up): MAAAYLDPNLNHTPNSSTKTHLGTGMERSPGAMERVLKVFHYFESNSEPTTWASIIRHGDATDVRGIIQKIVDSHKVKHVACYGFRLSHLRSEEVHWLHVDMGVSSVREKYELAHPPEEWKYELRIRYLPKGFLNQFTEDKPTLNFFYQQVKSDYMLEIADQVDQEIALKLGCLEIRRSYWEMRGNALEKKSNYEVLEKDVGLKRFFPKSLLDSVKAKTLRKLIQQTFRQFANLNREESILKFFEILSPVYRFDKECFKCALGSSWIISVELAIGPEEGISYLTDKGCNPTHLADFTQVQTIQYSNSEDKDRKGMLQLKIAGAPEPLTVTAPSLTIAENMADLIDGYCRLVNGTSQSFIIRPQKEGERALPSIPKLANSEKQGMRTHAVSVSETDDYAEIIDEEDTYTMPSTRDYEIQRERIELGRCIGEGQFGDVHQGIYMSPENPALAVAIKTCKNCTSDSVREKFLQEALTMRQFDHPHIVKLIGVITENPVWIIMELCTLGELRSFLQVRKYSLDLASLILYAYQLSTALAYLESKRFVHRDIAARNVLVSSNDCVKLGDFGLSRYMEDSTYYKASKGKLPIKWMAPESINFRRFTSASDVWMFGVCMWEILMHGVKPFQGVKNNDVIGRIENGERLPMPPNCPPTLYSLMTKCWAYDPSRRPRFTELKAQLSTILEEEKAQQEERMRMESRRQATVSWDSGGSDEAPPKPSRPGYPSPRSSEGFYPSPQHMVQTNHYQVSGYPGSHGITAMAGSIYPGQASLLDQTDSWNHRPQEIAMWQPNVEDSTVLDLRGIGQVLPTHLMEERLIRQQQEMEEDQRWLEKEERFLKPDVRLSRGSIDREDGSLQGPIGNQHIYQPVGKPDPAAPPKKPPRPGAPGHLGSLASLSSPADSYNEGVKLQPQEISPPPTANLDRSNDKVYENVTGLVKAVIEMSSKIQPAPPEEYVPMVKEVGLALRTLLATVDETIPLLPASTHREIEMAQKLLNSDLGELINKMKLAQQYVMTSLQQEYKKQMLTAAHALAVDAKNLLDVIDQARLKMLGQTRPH
Assay [4] deals with Fibrinogen (Alexa647-labelled). Briefly: Alexa647-fibrinogen binding to printed small molecules – biochemical, small-molecule microarray, 635/667 nm fluorescence, artefact control for SMM control-protein annotation, profiling panel (AID 1131).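 Further: z-score merges 667 nm fluorescence with per-spot signal-to-noise over triplicate slides.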 Conditions: fibrinogen-A647 binding fluorescence, higher = more signal.
The target of assay [5] is Follistatin (Homo sapiens) (UniProt P19883). The assay is described as follows: FST protein binding to printed compounds – biochemical, small-molecule microarray, 635/667 nm fluorescence, primary screen (AID 1132). The conditions noted are these: 635 nm fluorescence, higher = more signal.
Chain of Follistatin (Homo sapiens) (P19883 whole entry, looked up): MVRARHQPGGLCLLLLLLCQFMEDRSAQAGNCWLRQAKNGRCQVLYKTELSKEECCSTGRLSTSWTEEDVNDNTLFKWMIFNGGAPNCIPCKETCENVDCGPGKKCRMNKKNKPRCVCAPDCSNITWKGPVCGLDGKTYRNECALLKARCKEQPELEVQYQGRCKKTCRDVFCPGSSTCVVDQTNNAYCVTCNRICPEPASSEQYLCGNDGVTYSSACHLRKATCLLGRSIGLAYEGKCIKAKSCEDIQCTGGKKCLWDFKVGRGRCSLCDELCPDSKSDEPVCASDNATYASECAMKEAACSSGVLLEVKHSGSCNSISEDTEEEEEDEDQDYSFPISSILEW
For assay [6], the target named is Fibroblast growth factor 2 (Homo sapiens) (UniProt P09038). The assay is described as follows: basic fibroblast growth factor binding to printed compounds – biochemical, small-molecule microarray, 635/667 nm fluorescence, primary screen (AID 1133). The conditions noted are these: FGF2, fluorescence 635/667, higher = more signal.
Chain of Fibroblast growth factor 2 (Homo sapiens) (P09038 whole entry, looked up): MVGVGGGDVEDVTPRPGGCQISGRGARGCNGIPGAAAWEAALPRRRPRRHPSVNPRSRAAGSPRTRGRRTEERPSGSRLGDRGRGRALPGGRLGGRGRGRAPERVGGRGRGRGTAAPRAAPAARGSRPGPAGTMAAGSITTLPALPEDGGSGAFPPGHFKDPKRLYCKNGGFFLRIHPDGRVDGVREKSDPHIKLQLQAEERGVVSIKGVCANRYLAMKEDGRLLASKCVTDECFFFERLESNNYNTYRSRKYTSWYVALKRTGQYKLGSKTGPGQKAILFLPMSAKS
Assay [7] can be described thus: JC-1 mitochondrial potential readout, lung cancer cells – cell-based, A549, JC-1 fluorescence, basal, 24 h, 100 nL, profiling panel (AID 1138).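 Further: A549 lung adenocarcinoma cells under basal conditions with no added stimulus; test concentration not given here.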 The conditions noted are these: higher = more signal.
Assay [8] has as its system Lefty1. Briefly: Lefty1 protein binding to printed compounds – biochemical, small-molecule microarray, 635/667 nm fluorescence, primary screen (AID 1139). Conditions: fluorescence 635/667, higher = more signal.
Assay [9] deals with wheat germ agglutinin (Triticum aestivum), Alexa647-labelled. The assay is described as follows: Alexa647-WGA lectin binding to printed small molecules – biochemical, small-molecule microarray, 635/667 nm fluorescence, artefact control for SMM control-protein annotation, profiling panel (AID 1140).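 Further: score merges 667 nm feature emission with signal to noise over triplicate slides.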 Conditions: WGA-A647 binding, 635 nm fluorescence, higher = more signal.
Assay [10] has as its target Luciferin 4-monooxygenase (Photinus pyralis) (UniProt P08659). The assay is described as follows: inhibition of purified Photinus pyralis luciferase – biochemical, luminescence, purified enzyme, 2006 set, primary screen (AID 1141).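 Further: cell-free assay with purified firefly luciferase at 100 ng per well in PBS; test concentration not given here.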 Conditions: purified firefly luciferase, SteadyGlo luminescence, 30 min; higher = more signal, called active from +8 up or from −8 down.
Assay [11] has as its system Wnt5a (protein binding on small-molecule microarray). Briefly: small molecules binding Wnt5a protein – biophysical, small-molecule microarray, 635/667 nm fluorescence, primary screen (AID 1142).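 Further: fluorescence read at 667 nm with signal to noise per printed feature.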 The conditions noted are these: 635 nm fluorescence, higher = more signal.
The nature of assay [12]: ATP-based viability of Huh7 replicon cells – cell-based, CellTiter-Glo luminescence, basal, 48 h, cytotoxicity control for HCV replication inhibitor project, primary screen (AID 1143).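 Further: Huh7 hepatoma cells carrying a hepatitis C replication reporter with no stimulus; test concentration not given here.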 Conditions: higher = more signal, called active from +8 up or from −8 down. In general terms: In antiviral work, replicon cells carry a viral genome segment that copies itself.
The nature of assay [13]: Pseudomonas biofilm growth suppression – PAO1 strain, BacTiter-Glo luminescence, LB-PBS, primary screen (AID 1144). The conditions noted are these: P. aeruginosa PAO1 biofilm, 12 h, higher = more signal.
Assay [14] can be described thus: basal CRE-LacZ reporter activity in PC12 – cell-based, unstimulated, primary screen (AID 1145). Conditions: no forskolin, luminescence, 4.5 h, higher = more signal, called active from +8 up or from −8 down.
A short description of assay [15]: forskolin-driven CRE-LacZ activity in PC12 – cell-based, CRE-LacZ reporter, forskolin-stimulated, primary screen (AID 1146).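 Further: PC12 cells with 6xCRE LacZ reporter stimulated by forskolin 10 µM; beta-galactosidase reporter signal reflecting CREB driven transcription.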 Conditions: luminescence, 4.5 h, higher = more signal, called active from +8 up or from −8 down.
The target of assay [16] is Streptavidin (Streptomyces avidinii) (UniProt P22629). The assay is described as follows: compounds binding control protein streptavidin – biophysical, small-molecule microarray, 635/667 nm fluorescence, artefact control for SMM compound annotation, primary screen (AID 1147).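 Further: signal reflects streptavidin binding to arrayed compounds as a control protein.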 The conditions noted are these: higher = more signal.
Chain of Streptavidin (Streptomyces avidinii) (P22629 whole entry, looked up): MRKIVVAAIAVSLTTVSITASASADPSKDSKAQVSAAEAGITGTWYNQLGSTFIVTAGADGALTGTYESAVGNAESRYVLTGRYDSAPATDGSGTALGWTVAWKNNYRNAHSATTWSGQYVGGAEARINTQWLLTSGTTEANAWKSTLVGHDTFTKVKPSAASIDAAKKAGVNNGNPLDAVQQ
A short description of assay [17]: probe aInhba binding on compound microarray – biochemical, small-molecule microarray, 635/667 nm fluorescence, primary screen (AID 1148).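 Further: score merges 667nm spot fluorescence with signal-to-noise for antibody binding to printed compounds.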 The conditions noted are these: higher = more signal.
Assay [18] deals with Torsin-1A (Homo sapiens) (UniProt O14656). The assay is described as follows: TOR1A wild-type binding on microarray – cell lysate, small-molecule microarray, lysate, 635/667 nm, primary screen (AID 1149). Conditions: COS7 hTOR1A-WT lysate, 635 nm fluorescence, higher = more signal.
Chain of Torsin-1A (Homo sapiens) (O14656 whole entry, looked up): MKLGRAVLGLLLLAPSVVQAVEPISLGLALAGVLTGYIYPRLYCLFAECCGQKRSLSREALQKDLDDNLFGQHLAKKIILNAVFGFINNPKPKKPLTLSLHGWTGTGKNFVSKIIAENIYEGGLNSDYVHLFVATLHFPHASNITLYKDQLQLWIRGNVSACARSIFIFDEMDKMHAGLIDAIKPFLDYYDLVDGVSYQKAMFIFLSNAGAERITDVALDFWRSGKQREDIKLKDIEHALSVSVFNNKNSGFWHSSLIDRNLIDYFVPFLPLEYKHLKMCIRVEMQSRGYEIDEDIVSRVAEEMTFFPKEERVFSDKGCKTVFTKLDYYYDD
The target is the same in assay [19]. The assay is described as follows: torsin A mutant lysate binding on microarrays – cell lysate, small-molecule microarray, COS7 lysate, 635/667 nm fluorescence, primary screen (AID 1150).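 Further: score pools 667 nm emission and signal to noise measuring lysate protein binding.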 Conditions: COS7 hTOR1A mutant lysate, 635 nm fluorescence, higher = more signal.
The test system of assay [20] is Sonic hedgehog protein (Shh). Briefly: Sonic hedgehog microarray binding compounds – biochemical, small-molecule microarray, 635/667 nm fluorescence, primary screen (AID 1151).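 Further: Shh protein binding to compounds spotted on small-molecule microarray slides; score combines spot fluorescence intensity with signal-to-noise across triplicate slides.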 The conditions noted are these: 635 nm fluorescence, higher = more signal.

Structures are written as SMILES. Calls of active or inactive are those of the source. Unless noted, how the calls were made is not given here.

Chain of Luciferin 4-monooxygenase (Photinus pyralis) (P08659 whole entry, looked up): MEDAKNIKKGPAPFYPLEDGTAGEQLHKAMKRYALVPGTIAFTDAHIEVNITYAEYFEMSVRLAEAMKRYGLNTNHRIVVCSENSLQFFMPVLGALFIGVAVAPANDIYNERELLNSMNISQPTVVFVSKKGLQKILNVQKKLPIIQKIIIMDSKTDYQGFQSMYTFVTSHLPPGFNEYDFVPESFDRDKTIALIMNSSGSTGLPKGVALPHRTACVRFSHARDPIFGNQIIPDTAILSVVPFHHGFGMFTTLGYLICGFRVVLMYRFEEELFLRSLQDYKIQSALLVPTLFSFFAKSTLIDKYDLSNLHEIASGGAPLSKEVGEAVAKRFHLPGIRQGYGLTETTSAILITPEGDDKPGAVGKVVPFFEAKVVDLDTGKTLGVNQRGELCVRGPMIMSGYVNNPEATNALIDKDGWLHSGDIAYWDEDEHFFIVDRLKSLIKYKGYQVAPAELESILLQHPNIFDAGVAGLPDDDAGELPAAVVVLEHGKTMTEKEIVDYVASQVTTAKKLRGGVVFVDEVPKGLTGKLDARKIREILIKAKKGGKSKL

As for `COC(=O)[C@@]1(Cc2ccc(F)cc2)[C@H]2c3cc(C(=O)N4CCCC4)n(CCN4CNCC4=O)c3C[C@H]2CN1C(=O)c1ccccc1`, the composite z-score in assay [1] is 2.44; in [2], 1.24; in [3], 0.922; in assay [4] it was 1; in assay [5], -0.0189; in [6], -0.841. In addition, the composite z-score in assay [8] was -0.0252; in assay [9], 1.01; in [11], 0.289; in assay [16], 1.04; in [17], 0.179; in [18], 1.51. Besides, the composite z-score in assay [19] is 1.77; in [20], -0.164. Besides, the z-score in assay [7] was -1.6; in assay [10], 2.51 (inactive); in assay [12], -1.11 (inactive); in [13], -0.917 (inactive); in assay [14] it was 0.39 (inactive); in [15], -1.08 (inactive).

Consider `CN1C(=O)C2C=CC(C(O)c3ccccn3)N(N(c3ccccc3)c3ccccc3)C2C1=O` (stereo not given), for which the composite z-score in assay [1] worked out at 0.375; in assay [2] it was 0.669; in assay [3], 0.0673; in [4] it was 0.66; in assay [5], 0.82; in [6] it was 0.397. Besides, the composite z-score is 0.0714 in assay [8]; 0.747 in assay [9]; 0.485 in assay [11]; -0.0902 in assay [16]; 0.167 in [17]; 0.678 in assay [18]. The composite z-score was 0.291 in [19] and 0.424 in assay [20]. The z-score is 0.613 in assay [7]; -0.009 (inactive) in assay [10]; 0.346 (inactive) in assay [12]; -1.26 (inactive) in assay [13]; 0.0569 (inactive) in [14]; -0.164 (inactive) in assay [15].

Consider `CCOC(=O)C1=CC[C@@H](c2ccc(OCc3ccccc3)c(OC)c2)N(S(=O)(=O)c2ccc(C)cc2)[C@H]1c1ccc(SC)cc1`, for which the composite z-score in assay [1] is 1.44; in assay [2], 1.24; in [3] it was 0.398; in [4] it was 0.715; in assay [5], 0.761; in [6], 0.159. In addition, the composite z-score turned out to be 0.542 in [8]; 0.71 in assay [9]; 0.683 in assay [11]; 1.42 in [16]; 0.113 in [17]; 1.28 in [18]. For the same compound, the composite z-score in assay [19] amounted to 1.4; in assay [20], 0.249. The z-score in assay [7] is -0.219; in assay [10] it was 0.107 (inactive); in assay [12], -1.51 (inactive); in [13], 0.765 (inactive); in [14], 0.967 (inactive); in assay [15] it was 0.137 (inactive).

Consider `CN(C)C(=O)C1N=C(c2ccc(OCCCO)cc2)N(c2ccccc2)O1` (stereo not given), for which the composite z-score in [1] worked out at 1.33; in assay [2] it was 1.13; in [3], 0.268; in [4], 0.598; in assay [5], 1.35; in assay [6], 1.8. The composite z-score in assay [8] is 1.29; in assay [9], 0.586; in [11], 1.15; in assay [16] it was -0.151; in assay [17] it was 0.0658; in [18], 1.19. The values for the composite z-score in assay [19] and in [20] were 1.56 and 2.03, respectively. Further, the z-score was 0.936 in [7]; -14.9 (active) in assay [10]; -1.17 (inactive) in [12]; 0.265 (inactive) in [13]; 0.0451 (inactive) in assay [14]; -0.102 (inactive) in assay [15].

On to `CCCC[C@@H](O)C1=C(COc2ccccc2)C[C@H]2C(=O)N(C)C(=O)[C@H]2[C@H]1CO`, for which the composite z-score in assay [1] is 0.0713; in assay [2], -0.231; in [3] it was 0.713; in assay [4], -0.247; in [5] it was 0.129; in assay [6], -0.16. The composite z-score in assay [8] was 0.0695; in assay [9], -0.488; in assay [11] it was -0.339; in assay [16], -0.803; in assay [17] it was -0.102; in assay [18] it was -0.631. In addition, the composite z-score in assay [19] turned out to be 0.596; in assay [20], 0.406. Also, the z-score in assay [7] was 0.708; in assay [10], -0.475 (inactive); in assay [12], -1.22 (inactive); in assay [13] it was -1.24 (inactive); in assay [14], 2.49 (inactive); in assay [15], -0.94 (inactive).
